PLK1 PBD block – inhibitors of human PLK1 polo-box domain binding; Plk1 PBD binding of FITC phosphopeptide, fluorescence polarization; Potency, µM, for the others: max response, negative = inhibition, most hits filed as inhibitors; 360,000 compounds, 2.8% hits; AID 720504; further: potency means the concentration at half of the fitted maximal effect; series mostly up to about 57 µM; on the % scale 0 is the no-effect control and ±100 the full control effect; nearly all actives have a fitted effect of over 65% in size
Target sequence (P53350 whole entry, looked up, the tested form may be a part): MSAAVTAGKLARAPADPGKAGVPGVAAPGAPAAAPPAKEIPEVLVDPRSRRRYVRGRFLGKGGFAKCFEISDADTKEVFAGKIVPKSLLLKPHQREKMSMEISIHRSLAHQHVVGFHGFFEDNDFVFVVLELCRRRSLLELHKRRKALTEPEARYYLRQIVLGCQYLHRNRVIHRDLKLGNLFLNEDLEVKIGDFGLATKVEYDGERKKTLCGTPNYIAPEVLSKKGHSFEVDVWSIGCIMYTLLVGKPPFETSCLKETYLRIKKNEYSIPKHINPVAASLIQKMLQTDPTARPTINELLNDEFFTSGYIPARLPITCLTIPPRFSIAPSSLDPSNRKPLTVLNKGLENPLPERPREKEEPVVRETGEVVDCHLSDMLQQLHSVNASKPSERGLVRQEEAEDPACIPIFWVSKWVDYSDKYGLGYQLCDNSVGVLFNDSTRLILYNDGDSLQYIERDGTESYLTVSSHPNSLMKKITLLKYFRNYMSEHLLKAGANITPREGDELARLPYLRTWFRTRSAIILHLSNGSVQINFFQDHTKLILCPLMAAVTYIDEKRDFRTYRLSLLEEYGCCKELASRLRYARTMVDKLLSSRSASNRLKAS
Vif-APOBEC3G blk – Vif-A3G binding inhibition. Q9HC16. HeLa A3G-eYFP + Vif (tagged APOBEC3G with the HIV-1 protein that degrades it), YFP fluorescence, overnight. Potency, µM (doses to about 46.1 µM), inactives show top-dose activity, negative = active, actives largely listed as inhibitors. 410,000 compounds, 0.076% hits. AID 602310; further: potency means the concentration at half of the fitted maximal effect; on the % scale 0 is the no-effect control and ±100 the full control effect; nearly all actives have a fitted effect of over 60% in size
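Read-out is eYFP fluorescence (Ex 488/Em 500-530) from Vif-expressing HeLa A3G-eYFP cells; more signal means A3G escaped Vif-mediated degradation. Cells plated overnight, compound pinned in, incubated overnight at 37 deg C.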
TSHR antag – antagonists of human thyroid stimulating hormone receptor; P16473; TSHR-expressing cells, TSH-stimulated cAMP HTRF, 2 h; stronger effect = lower value; 330,000 compounds, 0.2% hits; activity change, negative = inhibition, % at 11.5 µM;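 active means activity change below a set negative limit, meaning inhibition stronger than a set level, cut at about -70% in these data; inconclusive means activity change between two set negative limits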; further: on the % scale 0 is the no-effect control and ±100 the full control effect
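Competitive HTRF cAMP read-out (cryptate anti-cAMP antibody, cAMP-d2; 30 min, room temperature) in freshly harvested TSHR cells. Compounds added before TSH at EC80 (4nM final), followed by 2 hours' incubation at 37 deg C.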
VDR inhibitor – inhibitors of human vitamin D receptor | P11473 | VDR-SRC2-3 peptide fluorescence polarization, 2 h | Potency, µM, for inactives: max response, negative = inhibition, most hits filed as inhibitors | 400,000 compounds, 0.93% hits | AID 504847; further: potency means the concentration at half of the fitted maximal effect; on the % scale 0 is the no-effect control and ±100 the full control effect
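Reagent solutions, kept cold and dark, are dispensed first; compounds are then pinned in at 23 nl, plates briefly spun, and incubated 2 h at ambient temperature. Inhibition of VDR–SRC2-3 peptide binding is read by fluorescence polarization.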
Vif-APOBEC3F blk – inhibitors of Vif-A3F interaction. Potency, µM (series often up to 46.1 µM), for inactives: top-dose activity, negative = active. HeLa A3F-eYFP + Vif (tagged APOBEC3F with the HIV-1 protein that degrades it), YFP fluorescence increase. 390,000 compounds, 0.2% hits; further: potency means the concentration at half of the fitted maximal effect; % of control where 0% means no effect; nearly all actives have a fitted effect of over 65% in size
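HeLa cells stably expressing Vif plus C-terminally eYFP-tagged A3F were seeded, incubated overnight at 37 deg C, dosed with compound, incubated overnight again at 37 deg C. Yellow fluorescence (Ex 488/Em 500-530) reported blocked Vif-mediated A3F-eYFP degradation.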
TbPYK confirm – Trypanosoma brucei pyruvate kinase inhibition, cherry-pick confirmation; shares compounds with PLK1 PBD block; Potency, µM (series often up to 76.9 µM), inactives show top-dose activity change, negative = inhibition, usual class: inhibitors; recombinant TbPYK, Kinase-Glo ATP luminescence; 890 compounds, 67% hits; AID 720569; further: potency means the concentration at half of the fitted maximal effect; on the % scale 0 is the no-effect control and ±100 the full control effect; nearly all actives have a fitted effect of over 70% in size
TbPYK ADP-Glo – TbPYK inhibition, orthogonal confirmation; shares compounds with PLK1 PBD block; recombinant TbPYK, ADP-Glo luminescence, 60 min; Potency, µM (highest dose often 76.9 µM), for inactives: at the highest dose activity change, negative = inhibition, most hits filed as inhibitors; 890 compounds, 62% hits; further: potency means the concentration at half of the fitted maximal effect; on the % scale 0 is the no-effect control and ±100 the full control effect; nearly all actives have a fitted effect of over 75% in size
The depositor's hits bear a star; ? = inconclusive; / = no result shown. Hits are enriched below; roughly 3.1% of the tested compounds scored in any of these assays. Unless noted, the call rests on the fitted dose curve; in most records, active means well fitted curve in the direction sought with a large enough effect; inconclusive means small, poorly fitted or top-dose-only effect, or another doubt; inactive means no such curve, though single readings can be large; an effect the other way counts as inactive or inconclusive.

SMILES	PLK1 PBD block	Vif-APOBEC3G blk	TSHR antag	VDR inhibitor	Vif-APOBEC3F blk	TbPYK confirm	TbPYK ADP-Glo
O=c1c2sc3ccccc3c2[nH]c(=S)n1CCN1CCOCC1	-11.6%	-5.6%	-2.2	6.5%	5.0%	3.98µM*	5.62µM*
O=c1c(-c2cc(F)cc(F)c2)nc2cncnc2n1Cc1ccc(F)cc1	/	/	/	-12.8%	/	/	/
CC(C)Sc1nnc(CNC(=O)C23CC4CC(CC(C4)C2)C3)n1C1CCCCC1	-4.1%	-2.5%	-12.7	1.7%	4.5%	5.62µM*	11.2µM*
CN(C(=O)CSc1nc2ncccc2o1)c1ccc(F)cc1	/	1.8%	/	10.5%	1.8%	/	/
COCCn1c(C)cc(C(=O)COC(=O)c2ccc3ncsc3c2)c1C	2.38µM*	-4.3%	-2.7	-10.8%	6.8%	-0.9%	-0.5%
Cc1cccc(NC2=C(NC(=O)c3ccccc3)C(=O)c3ccccc3C2=O)c1	?	-0.9%	10.0	?	-5.8%	14.1µM*	11.2µM*
COc1ccc(C2/C=C\CN(S(=O)(=O)c3ccc(C)cc3)C(Cc3ccccc3)C(=O)N2Cc2ccc(F)cc2)cc1 (stereo not given)	/	-1.3%	/	-26.6%	/	/	/
Cc1ccc(S(=O)(=O)NN=CC=CC=NNS(=O)(=O)c2ccc(C)cc2)cc1	?	-2.8%	/	/	?	31.6µM*	35.5µM*
Cc1ccc(NC(=O)CN2C(=O)N/C(=C/c3ccc(C)o3)C2=O)cc1	3.3%	-4.4%	-1.4	?	-2.8%	/	/
C/C=C(/C)C(=O)O[C@H]1C[C@@]2(C)O[C@H]2[C@@H](OC(C)=O)C2(C)CC[C@@](O)(C(C)C)C12 (stereo not given in full)	/	/	/	1.4%	/	/	/
Cn1nnnc1Sc1ncnc2scc(-c3ccccc3C(F)(F)F)c12	/	-22.7%	9.1	-20.0%	3.3%	12.6µM*	28.2µM*
O=Cc1c[nH]c2ccccc12	/	1.2%	/	-10.1%	/	/	/
CC1COCC(C)N1C1=C(Cl)C(=O)c2ccccc2C1=O (stereo not given)	13.4µM*	-0.1%	/	?	-9.5%	?	?
Cc1cccc(N(CC(N)=O)C2SC(=O)N(Cc3cccc(C(=O)O)c3)C2=O)c1 (stereo not given)	/	1.9%	/	-4.2%	-2.9%	/	/
CCc1ccccc1N(C)C	/	-0.1%	/	/	/	/	/
O=C(Cn1c(=O)n(-c2ccc(F)c(Cl)c2)c(=O)c2sc3ccccc3c21)NC1CCCCC1	/	-3.3%	/	-6.6%	-5.4%	/	/
O=C1C=CC(=O)N1c1ccc2c(c1)C(NC(=O)C(F)(F)F)c1ccccc1-2 (stereo not given)	6.7µM*	-28.9%	/	44.7µM*	4.7%	7.94µM*	10µM*
COc1cc2ccc(=O)oc2c(O)c1O	-3.5%	2.2%	/	-18.9%	-2.8%	28.2µM*	35.5µM*
CC(=O)OCCNc1cc(N2CCN(C)CC2)c2noc3c2c1C(=O)c1ccccc1-3	20.0%	?	-20.4	?	?	10µM*	?
C(=Nc1cnc2ccccc2c1)c1ccnc2ccccc12	/	-2.4%	/	/	/	/	/
N#C/C(=C/c1ccc(N2CCCCCC2)o1)c1ccc(Cl)cc1	-5.5%	?	-13.9	22.4µM*	?	?	35.5µM*
CN(C)c1ccc(/C=N/NC(=O)C2COc3ccccc3O2)o1 (stereo not given)	-15.1%	-1.6%	0.7	-18.2%	-0.1%	?	35.5µM*
CCOC(=O)C1=C(C)N=c2s/c(=C/c3cccc([N+](=O)[O-])c3O)c(=O)n2C1c1cc(OC)c(OC)c(OC)c1 (stereo not given)	26.7µM*	3.7%	6.5	?	-3.0%	31.6µM*	?
CS(=O)(=O)c1sc2nc(-c3cccs3)cc(-c3ccccc3)c2c1N	8.44µM*	3.1%	-3.6	?	-4.7%	?	35.5µM*
O=C(c1ccc2c(=O)n(Cc3ccco3)c(=S)[nH]c2c1)N1CCN(Cc2ccc3c(c2)OCO3)CC1	/	/	/	-5.8%	/	/	/
SMILES	PLK1 PBD block	Vif-APOBEC3G blk	TSHR antag	VDR inhibitor	Vif-APOBEC3F blk	TbPYK confirm	TbPYK ADP-Glo
CC[C@@H]1/C=C(\C)C[C@H](C)C[C@H](OC)[C@H]2O[C@@](O)(C(=O)C(=O)N3CCCC[C@H]3C(=O)O[C@H](/C(C)=C/[C@@H]3CC[C@H](Cl)[C@H](OC)C3)[C@H](C)[C@@H](O)CC1=O)[C@H](C)C[C@@H]2OC	/	/	/	-1.6%	/	/	/
CC1CCCN(C(=O)c2nn(C)c3c2CSc2ccccc2-3)C1 (stereo not given)	?	-5.7%	-3.1	-10.8%	0.9%	7.94µM*	10µM*
C=CCOn1c(=O)c(-c2ccccc2)[n+]([O-])c2ccccc21	-10.6%	1.6%	11.7	-1.0%	-2.0%	/	/
CC(=O)NC1=NC(=O)/C(=C/c2cn(C(C)=O)nc2-c2ccccc2)S1	9.47µM*	7.0%	-24.3	?	-8.0%	?	?
CCOc1cc(CNC(=O)C2COc3ccccc3C2)cc(OCC)c1OCC (stereo not given)	/	-1.1%	/	1.3%	3.2%	/	/
Cc1nc(Nc2nc3ccccc3o2)nc(C)c1C	29.9µM*	1.7%	8.0	?	-19.5%	-15.6%	1.3%
c1coc(-c2nc3ccccc3nc2-c2ccco2)c1	?	-1.6%	-4.5	?	0.2%	14.1µM*	17.8µM*
CCCCCCCCCCCCCCCCOC(=O)N1CCN(/[N+]([O-])=N/Oc2ccc([N+](=O)[O-])cc2[N+](C)=O)CC1	/	-0.6%	/	/	/	/	/
CN(C)C(=S)Nn1c(-c2ccccc2)nc2ccccc2c1=O	-10.1%	-0.3%	-1.2	-2.1%	5.1%	/	/
CCOC(=O)N1CCN(/[N+]([O-])=N/OCOC)CC1	/	1.5%	/	/	/	/	/
CCc1noc(-c2ccc(N3CCCCC3C)c([N+](=O)[O-])c2)n1 (stereo not given)	/	5.8%	/	13.9%	1.9%	/	/
O=C1C=CC(=O)N1c1cccc(-c2ccccc2)c1	2.67µM*	-26.0%	-37.5	44.7µM*	-0.5%	3.98µM*	7.94µM*
CCOc1ccc(-c2nc(SCC(=O)Nc3cc(F)ccc3F)n3[nH]c(=O)cc3n2)cc1	/	1.8%	/	4.2%	-3.9%	/	/
C[C@H](CCCC(C)(C)O)[C@H]1CC[C@H]2[C@@H]3CC=C4C[C@@H](O)CC[C@]4(C)[C@H]3CC[C@]12C	/	/	/	-3.6%	/	/	/
NC(=O)c1ccc(N2CCN(c3ccc(O)cc3)CC2)c([N+](=O)[O-])c1	-4.6%	0.6%	-10.1	-11.2%	0.8%	14.1µM*	?

Source: PubChem
